PubChem BioAssay (Tox21)
“And” between values parts separate entries of the source, which are not always exact repeats. Equal values may be shown once. Results filed as inconclusive are left out. More than one record can exist for a structure, and the calls need not agree. The source made the active and inactive calls. Unless noted, calls come from the whole dose curve; as a rule, active = well fitted curve in the direction sought with a large enough effect in the repeat runs; inconclusive = weak or mixed curves; inactive = no such curve, though single readings can be large; an effect the other way counts as inactive or inconclusive.

How the values were obtained:
[1] = target: Luciferin 4-monooxygenase (Photinus pyralis) (UniProt P08659); assay: qHTS assay to identify small molecule inhibitors of firefly luciferase (AID 1224835); note: nearly all actives have a fitted effect of over 25% in size
Procedure, shortened: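 Inhibition of purified Photinus luciferase is measured by luminescence. Substrate levels (D-luciferin, ATP) sit at their KM values. Each compound is tested in a concentration series.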

[2] = qHTS assay to identify small molecule agonists of the constitutive androstane receptor (CAR) signaling pathway - cell viability counter screen (AID 1224836); note: nearly all actives have a fitted effect of over 45% in size
Procedure, shortened: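 HepG2 cells stably carrying hCAR and a CYP2B6-2.2kb reporter; 15-concentration compounds plus PK11195 (final 0.75 uM), 23 hr at 37 C/5% CO2. Viability read by CellTiter-Fluor fluorescence.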

[3] = qHTS assay to identify small molecule antagonists of the constitutive androstane receptor (CAR) signaling pathway - cell viability counter screen (AID 1224837); note: nearly all actives have a fitted effect of over 45% in size
Procedure, shortened: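 Fluorescence from CellTiter-Fluor served as the viability signal. Human hepatoma HepG2 cells stably bearing hCAR and CYP2B6-2.2kb received compound plus CITCO (50 nM final) for 23 hr.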

[4] = target: Nuclear receptor subfamily 1 group I member 3 (Homo sapiens) (UniProt Q14994); assay: qHTS assay to identify small molecule antagonists of the constitutive androstane receptor (CAR) signaling pathway (AID 1224838);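 note: HepG2 cells stably expressing hCAR with CYP2B6 luciferase reporter stimulated by CITCO; nearly all actives have a fitted effect of over 40% in size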
Procedure, shortened: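 Quantitative HTS in double-stable HepG2-CYP2B6-hCAR cells. After 4 h plating, cells get compound (15 concentrations) and CITCO at 50 nM final, incubate 24 h at 37 C, then ONE-Glo luminescence is read.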

[5] = target: Nuclear receptor subfamily 1 group I member 3 (Homo sapiens) (UniProt Q14994); assay: qHTS assay to identify small molecule agonists of the constitutive androstane receptor (CAR) signaling pathway (AID 1224839);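 note: HepG2 cells stably carrying human CAR and a CYP2B6 luciferase reporter; nearly all actives have a fitted effect of over 15% in size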
Procedure, shortened: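 HepG2 cells stably co-transfected with hCAR and a CYP2B6-2.2kb luciferase reporter; compounds at 15 concentrations with 0.75 uM PK11195 present. After 24 hr at 37 C, luciferase read by ONE-Glo luminescence.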

[6] = qHTS assay to identify small molecule antagonists of the estrogen related receptor signaling pathway with the pleiotropic PPARgamma coactivator (PGC) from Tox21 10K library - cell viability counter screen (AID 1224840; active = well fitted cell-killing curve with a large enough effect in the repeat runs, not every such curve was filed as active; note: nearly all actives have a fitted effect of over 40% in size)
Procedure, shortened: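 Compounds in DMSO, alongside positive and negative controls, were pinned onto PGC/ERR cells (2,000 per well). Exposure lasted 17.5 hours at 37 C, followed by a 30-minute CellTiter-Fluor incubation and fluorescence reading.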

[7] = qHTS assay to identify small molecule agonists of the hypoxia (HIF-1) signaling pathway - cell viability counter screen (AID 1224844; calls by dose curve; note: nearly all actives have a fitted effect of over 50% in size)
Procedure, shortened: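 Luminescent ATP content (CellTiter-Glo, 30 min, room temperature) served as the viability measure in HRE-bla ME-180 cells exposed to compounds for 17 hrs in low-serum medium (0.5% dialyzed FBS).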

[8] = qHTS assay to identify small molecule agonists of H2AX (AID 1224845; active = well fitted activation curve with a large enough effect in the signal ratio in the repeat runs, not every such curve was filed as active; the % refers to the signal ratio)
Procedure, shortened: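 Phospho-H2AX Ser139 measured by HTRF (ex 320 nm; em 665 and 620 nm) after 24 hr antibody incubation. Compounds, 15 concentrations, 0.76% DMSO, were applied to CHO-K1 cells for 3hr at 37C before lysis.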

[9] = qHTS assay to identify small molecule agonists of H2AX - cell viability counter screen (AID 1224847; calls by dose curve;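 note: wild-type CHO-K1 cells; top concentration of the series differs between compounds; nearly all actives have a fitted effect of over 30% in size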)
Procedure, shortened: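 CHO-K1 cells plated overnight at 37C, then exposed 3 h at 37C to compounds at 15 concentrations (0.76% DMSO final). Viability by CellTiter-Glo luminescence after 30 min at room temperature.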

[10] = qHTS RealTime-Glo MT Cell Viability Assay in HepG2 cells - 24 hour (AID 1224867); note: nearly all actives have a fitted effect of over 50% in size
Procedure, shortened: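 Viability was tracked continuously by NanoLuc luminescence from prosubstrate reduced by living HepG2 cells, at successive time points over 40 h of compound exposure. Cells with reagent were preincubated 5 h at 37 °C before compound addition.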

[11] = qHTS RealTime-Glo MT Cell Viability Assay in HEK293 cells - 32 hour (AID 1224868); note: top concentration of the series differs between compounds; nearly all actives have a fitted effect of over 50% in size
Procedure, shortened: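 Viability tracked continuously by luminescence as live cells reduce a prosubstrate for NanoLuc; HEK293 cells preincubated 5 h, compound-treated at 37 C, and read at 0, 8, 16, 24, 32 and 40 h.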

[12] = A CellTox Green Cytotoxicity Assay to monitor cytotoxicity in HEK293 cells - 0 hour (AID 1224869); note: nearly all actives have a fitted effect of over 50% in size
Procedure, shortened: (§1)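 Each value comes from one timepoint of a single continuous run in which HEK293 cells with CellTox Green were exposed to compound for up to 40 h at 37 C, dye fluorescence rising with cell death.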

[13] = qHTS RealTime-Glo MT Cell Viability Assay in HepG2 cells - 40 hour (AID 1224870); note: nearly all actives have a fitted effect of over 50% in size
Procedure, shortened: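 Real-time viability: cells seeded at 600 per well together with NanoLuc and cell-permeant prosubstrate, compounds added after 5 h incubation. Luminescence tracked at 0, 8, 16, 24, 32 and 40 h of exposure.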

[14] = A CellTox Green Cytotoxicity Assay to monitor cytotoxicity in HEK293 cells - 40 hour (AID 1224871); note: nearly all actives have a fitted effect of over 45% in size
Procedure, shortened: as §1

[15] = target: Thyrotropin receptor (Homo sapiens) (UniProt P16473); assay: qHTS assay to identify small molecule agonists of the thyroid stimulating hormone receptor (TSHR) signaling pathway (AID 1224843; calls by dose curve; note: nearly all actives have a fitted effect of over 45% in size; note: potency is the fitted concentration of half-maximal effect)
Procedure, shortened: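 Screening of the Tox21 10K collection used HEK293 cells engineered with TSHR at 800 cells per well. After a 30-min room-temperature compound exposure, HTRF cAMP reagents were added and fluorescence recorded 1 h later.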

[16] = qHTS assay to identify small molecule agonists of the hypoxia (HIF-1) signaling pathway (AID 1224846; active = well fitted activation curve with a large enough effect in the signal ratio in the repeat runs, not every such curve was filed as active; the % refers to the signal ratio)
Procedure, shortened: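 Measured by blue/green FRET after loading CCF4-AM: beta-lactamase expressed from a hypoxia response element in ME-180 cells. Test agents were delivered in DMSO and left 17 hrs; cells had been plated 5 hrs earlier in low-serum (0.5% dialyzed FBS) medium.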

[17] = qHTS assay to identify small molecule antagonists of the estrogen related receptor signaling pathway with the pleiotropic PPARgamma coactivator (PGC) from Tox21 10K library (AID 1224841; call rule not given here)
Procedure, shortened: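 Compound exposure ran 18 hours at 37 C in PGC/ERR cells (2,000/well) that had first rested 6 hours in a 37 C/5% CO2 incubator. Luciferase activity was then detected with One-Glo after a 30-minute room-temperature step.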

[18] = qHTS assay to identify small molecule agonists of the estrogen related receptor signaling pathway with the pleiotropic PPARgamma coactivator (PGC) from Tox21 10K library (AID 1224842); note: nearly all actives have a fitted effect of over 15% in size
Procedure, shortened: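 Luminescence from One-Glo (30 min, room temperature) measured after PGC/ERR cells had 18 h at 37 C with pinned compound (23 nL in DMSO). Cells had been seeded at 2,000 per well and pre-incubated 6 h.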

[19] = qHTS assay to identify small molecule antagonists of the estrogen related receptor (ERR) signaling pathway from Tox21 library (AID 1224848); note: nearly all actives have a fitted effect of over 50% in size
Procedure, shortened: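 Antagonist-mode screen of the Tox21 10K library in an NTP-provided ERR reporter cell line; 18 h compound exposure at 37 C, luminescence measured with ONE-Glo.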

[20] = qHTS assay to identify small molecule agonists of the estrogen related receptor (ERR) signaling pathway from Tox21 library (AID 1224849; calls by dose curve; note: nearly all actives have a fitted effect of over 15% in size); conditions: ERR reporter cell line, ONE-Glo luciferase, 18 h
Procedure, shortened: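 We plated ERR reporter cells, waited 6 h, added compounds in DMSO by pin tool and incubated them 18 h at 37 C. ONE-Glo was then added and luminescence read after 30 min.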
% is set by controls: 0 for no effect and ±100 for the full control effect.

Sequence of Nuclear receptor subfamily 1 group I member 3 (Homo sapiens) (Q14994 whole entry, looked up): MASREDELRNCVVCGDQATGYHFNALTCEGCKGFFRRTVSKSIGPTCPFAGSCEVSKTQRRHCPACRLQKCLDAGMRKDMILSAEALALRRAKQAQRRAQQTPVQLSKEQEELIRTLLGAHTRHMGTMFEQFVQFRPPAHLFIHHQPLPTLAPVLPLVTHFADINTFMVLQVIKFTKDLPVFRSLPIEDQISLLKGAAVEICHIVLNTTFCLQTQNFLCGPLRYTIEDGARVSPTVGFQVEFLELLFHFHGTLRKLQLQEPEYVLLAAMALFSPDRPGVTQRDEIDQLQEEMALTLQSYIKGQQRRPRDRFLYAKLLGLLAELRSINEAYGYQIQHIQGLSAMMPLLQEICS
Sequence of Thyrotropin receptor (Homo sapiens) (P16473 whole entry, looked up): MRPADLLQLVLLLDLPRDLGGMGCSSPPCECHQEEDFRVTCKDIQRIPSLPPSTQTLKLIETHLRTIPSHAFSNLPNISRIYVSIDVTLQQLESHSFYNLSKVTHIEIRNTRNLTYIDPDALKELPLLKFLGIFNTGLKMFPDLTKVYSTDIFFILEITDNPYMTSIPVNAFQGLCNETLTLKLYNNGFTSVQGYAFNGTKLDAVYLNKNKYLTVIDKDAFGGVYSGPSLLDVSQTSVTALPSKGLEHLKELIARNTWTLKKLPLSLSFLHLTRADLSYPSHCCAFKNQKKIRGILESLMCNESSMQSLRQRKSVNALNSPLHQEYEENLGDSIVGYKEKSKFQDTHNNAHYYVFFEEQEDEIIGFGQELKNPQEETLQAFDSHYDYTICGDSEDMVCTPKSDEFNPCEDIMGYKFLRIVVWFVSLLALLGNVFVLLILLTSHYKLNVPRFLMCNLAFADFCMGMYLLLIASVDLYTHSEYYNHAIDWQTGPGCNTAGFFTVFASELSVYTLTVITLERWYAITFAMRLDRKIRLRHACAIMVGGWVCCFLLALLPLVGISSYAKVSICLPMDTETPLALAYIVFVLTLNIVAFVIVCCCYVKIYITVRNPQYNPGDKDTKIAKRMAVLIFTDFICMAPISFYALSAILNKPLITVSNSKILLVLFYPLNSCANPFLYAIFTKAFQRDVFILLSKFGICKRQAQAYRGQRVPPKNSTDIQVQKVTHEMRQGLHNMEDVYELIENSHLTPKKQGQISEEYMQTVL
Sequence of Luciferin 4-monooxygenase (Photinus pyralis) (P08659 whole entry, looked up): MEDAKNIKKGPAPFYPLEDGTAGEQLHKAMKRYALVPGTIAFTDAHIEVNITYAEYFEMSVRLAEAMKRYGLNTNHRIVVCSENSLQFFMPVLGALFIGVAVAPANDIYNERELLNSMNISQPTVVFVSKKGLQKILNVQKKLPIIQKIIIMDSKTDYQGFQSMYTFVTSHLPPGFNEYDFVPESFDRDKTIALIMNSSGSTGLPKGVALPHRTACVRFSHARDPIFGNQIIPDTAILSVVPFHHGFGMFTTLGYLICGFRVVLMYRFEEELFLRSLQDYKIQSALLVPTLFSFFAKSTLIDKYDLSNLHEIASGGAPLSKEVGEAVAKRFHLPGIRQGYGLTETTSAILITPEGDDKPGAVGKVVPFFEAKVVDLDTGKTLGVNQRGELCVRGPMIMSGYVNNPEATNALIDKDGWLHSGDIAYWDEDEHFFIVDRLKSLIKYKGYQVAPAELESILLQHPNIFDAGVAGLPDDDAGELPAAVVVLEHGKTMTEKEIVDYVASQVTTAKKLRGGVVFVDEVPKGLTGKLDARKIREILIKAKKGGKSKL

CC(C)(C)NCC(O)c1ccc(O)c(CO)c1 (centres undefined)
inactive: Potency [1] | Potency [2] | Potency [3] | Potency [4] | Potency [5] | Potency [6] | Potency [7] | Potency [8] | Potency [9] | outcome [10] | Potency [11] | Potency [12] | outcome [13] | Potency [14]

COCCOCCOC
inactive: Potency [1] | Potency [2] | Potency [3] | Potency [4] | Potency [5] | Potency [6] | Potency [15] | Potency [7] | Potency [8] | outcome [16] | outcome [10] | Potency [11] | Potency [12] | outcome [13] | Potency [14]

Cc1cccc(Nc2cc(Cl)nc(SCC(=O)O)n2)c1C
inactive: Potency [1] | Potency [2] | Potency [3] | Potency [4] | Potency [5] | Potency [6] | Potency [15] | Potency [7] | Potency [8] | Potency [9] | outcome [10] | Potency [11] | Potency [12] | outcome [13] | Potency [14]

C[C@]12C[C@H](O)[C@H]3[C@@H](CCC4=CC(=O)CC[C@@]43C)[C@@H]1CC[C@@H]2C(=O)CO
inactive: Potency [1] | Potency [2] | Potency [3] | Potency [4] | Potency [5] | Potency [6] | Potency [7] | Potency [8] | Potency [9] | outcome [10] | Potency [11] | Potency [12] | outcome [13] | Potency [14]
12.2 µM (active) and inactive: Potency [15]

CCCCCCCCCCCCCCCCCC(=O)OCC(O)CO (centres undefined)
inactive: Potency [1] | Potency [2] | Potency [3] | Potency [4] | Potency [5] | Potency [6] | Potency [7] | Potency [8] | outcome [16] | outcome [10] | Potency [11] | Potency [12] | outcome [13] | Potency [14]

CC1(C)O[C@@H]2[C@@H](CO[C@@]3(COS(N)(=O)=O)OC(C)(C)O[C@@H]23)O1
inactive: Potency [1] | Potency [2] | Potency [3] | Potency [4] | Potency [5] | Potency [6] | Potency [17] | Potency [18] | Potency [7] | Potency [8] | Potency [19] | activity change, positive = activation ([20]; at 42.5 µM (top of the series)) 1.2% | activity change, positive = activation ([20]; at 92.4 µM (top of the series)) -14.9% | outcome [10] | Potency [11] | Potency [12] | outcome [13] | Potency [14]

CCCCOCCOCCOC(C)=O
inactive: Potency [1] | Potency [2] | Potency [3] | Potency [4] | Potency [5] | Potency [6] | Potency [17] | Potency [18] | Potency [7] | Potency [8] | Potency [9] | Potency [19] | activity change, positive = activation ([20]; at 92.4 µM (top of the series)) 0.387% and 1.02% | outcome [10] | Potency [11] | Potency [12] | outcome [13] | Potency [14]
